Records with an inconclusive call do not appear. A call without a number means that no potency is given here. Activity calls are given as the source filed them. Calls follow the shape of the dose curve; as a rule, active = well fitted cell-killing curve with a large enough effect in the repeat runs; inconclusive = weak or mixed curves, or effect the other way; inactive = no such curve, though single readings can be large or run the other way.
Assay: qHTS assay to identify small molecule agonists of the RXR signaling pathway - cell viability counter screen (AID 1159529); also: nearly all actives have a fitted effect of over 50% in size
Details: RXR-alpha-bla HEK293T viability, CellTiter-Glo, 16 h; series mostly up to 35.3 µM
From the text: National Center for Advancing Translational Sciences [NCATS]
NIH Chemical Genomics Center [NCGC]
U.S. Environmental Protection Agency [EPA]
National Institutes of Environmental Health Sciences [NIEHS]
National Toxicology Program [NTP]
U.S. Food and Drug Administration [FDA]
The Retinoid X receptor (RXR), a nuclear hormone receptor expressed in liver, spleen, placenta, epidermis, central nervous system. These receptors are able to form homo and heterodimers with other nuclear receptors and due to this heterodimerizing ability, RXR functions as master regulators producing diverse physiological effects. Three subtypes of RXR exist; alpha, beta and gamma. Retinoid X receptor alpha (RXR-alpha) has potential roles in metabolic signaling pathways, skin alopecia, dermal cysts, cardiac development, insulin sensitization etc. Therefore screening environmental chemicals on RXR-alpha signaling can be used for the studies focused on such therapeutic applications. For quantification of RXR-alpha ligands signaling, GeneBLAzer RXR alpha-UAS-bla HEK 293T (Life Technologies, Carlsbad, CA) cells containing a beta-lactamase reporter-gene under control of Retinoid X receptor-alpha response element were used to screen Tox21 10K library. The cytotoxicity of the Tox21 compound library against the RXR-alpha HEK 293T cell line was tested in parallel by measuring cell viability using CellTiter-Glo assay (Promega Corporation, Madison, WI) in the same wells.
Tox21 Assay Protocol Summary:
RXR-alpha HEK 293T cells were dispensed at 2,000 cells/6 uL of assay medium containing 2% charcoal-stripped FBS using a Multidrop Combi (ThermoFisher Scientific, Waltham, MA) dispenser. The assay was performed in black wall/clear-bottom 1536-well plates (Greiner Bio-One North America Inc. Monroe, NC). Tetraoctyl ammonium bromide was used as a positive control in the cytotoxicity screen. After the assay plates were incubated at 37 C and 5% CO2 for 5 hr, 23 nL of compounds dissolved in DMSO, positive control or DMSO only were transferred to the assay plate by a Pintool station (Kalypsys, San Diego, CA). The assay plates were incubated at 37 C and 5% CO2 for 16 hr. One uL of LiveBLAzer B/G FRET substrate (Life Technologies) was added using a Flying Reagent Dispenser (FRD) (Aurora Discovery, San Diego, CA) and the plates were incubated at room temperature for 2 hr. Fluorescence intensity (405 nm excitation, 460/530 nm emission) was measured using an Envision plate reader (PerkinElmer, Shelton, CT). For cytotoxicity, 4 uL/well of CellTiter-Glo reagent was added into the assay plates using an FRD. After 30 min incubation at room temperature, the luminescence intensity was measured using a ViewLux plate reader (PerkinElmer).

| Compound | Potency |
| --- | --- |
| NC(=O)COCCN1CCN(C(c2ccccc2)c2ccc(Cl)cc2)CC1 (stereo not given) | inactive |
| N#Cc1ccc(C2CCCc3cncn32)cc1 (stereo not given) | inactive |
| Cn1c(N)c(N=O)c(=O)n(C)c1=O | inactive |
| CN1C(=O)N(C)C(O)C1O (stereo not given) | inactive |
| NC(=O)c1ccc([N+](=O)[O-])cc1 | inactive |
| NC(=O)Nc1ccccc1 | inactive |
| OC1CCCCC1c1ccccc1 (stereo not given) | inactive |
| NS(=O)(=O)c1cc(C(=O)O)cc(N2CCCC2)c1Oc1ccccc1 | inactive |
| Cc1c(O)cccc1O | inactive |
| Cc1ccc(C#N)cc1 | inactive |
| NS(=O)(=O)c1cc(C(=O)NN2C[C@H]3[C@H]4CCC(C4)[C@H]3C2)ccc1Cl | inactive |
| O=C(c1ccccc1)C1CCCCC1 | inactive |
| CC(C)c1cc2c(cc1S(=O)(=O)O)[C@@]1(C)CCC[C@@](C)(C(=O)O)[C@@H]1CC2 | inactive |
| CN(C(=O)c1c(O)c2ccccc2n(C)c1=O)c1ccccc1 | inactive |
| COC(=O)CCSCCC(=O)OC | inactive |
| C1OCOCO1 | inactive |
| CCOC(=O)c1ccc(C)cc1 | inactive |
| N=C(N)c1ccc(OCCCOc2ccc(C(=N)N)cc2)cc1 | inactive |
| NC(CSCC(=O)O)C(=O)O (stereo not given) | inactive |
| FC1(F)C(F)(F)C(F)(F)C2(F)C(F)(F)C(F)(F)C(F)(F)C(F)(F)C2(F)C1(F)F (stereo not given) | inactive |

| Compound | Potency |
| --- | --- |
| CCn1ccnc1CC1COc2ccccc2O1 (stereo not given) | inactive |
| CCCCCOC(=O)CCCCC | inactive |
| Cc1[nH]c(=O)c(C#N)cc1-c1ccc2nccn2c1 | inactive |
| COc1ccccc1OCC(O)CN1CCN(CC(=O)Nc2c(C)cccc2C)CC1 (stereo not given) | inactive |
| C=C[Si](OC(=C)C)(OC(=C)C)OC(=C)C | inactive |
| Nc1nc2c(ncn2COC(CO)CO)c(=O)[nH]1 | inactive |
| Nc1ccc(S(=O)(=O)Nc2ccnn2-c2ccccc2)cc1 | inactive |
| N[C@H](C(=O)O)c1ccc(O)cc1 | inactive |
| C/C=C(\C)C#N | inactive |
| Nc1ccccc1S(=O)(=O)O | inactive |
| CC1=CC(C)C(C=O)CC1 (stereo not given) | inactive |
| O=C1CCCCCCCCCCCN1 | inactive |
| C=COCC1CCC(CO)CC1 (stereo not given) | inactive |
| O=C(O)CCCl | inactive |
| OCCCC1CCCCC1 | inactive |
| CCO/C([O-])=N/c1c[n+](N2CCOCC2)no1 | inactive |
| O=C1CC2CC1C1CCCC21 (stereo not given) | inactive |
| CN(C)CCCNCCCN(C)C | inactive |
| Cc1cc2c(cc1S(N)(=O)=O)S(=O)(=O)CCC2 | inactive |
| CCN1CCC[C@H]1CNC(=O)c1cc(S(N)(=O)=O)ccc1OC | inactive |
